The source of these data is PubChem BioAssay (NCATS).

SMILES strings stand for the structures. Results filed as inconclusive are left out. The source made the active and inactive calls. Calls come from the whole dose curve.
Potency is the fitted concentration of half-maximal effect.

Cytochrome P450 1A2 (Homo sapiens), sequence (P05177 whole entry, looked up): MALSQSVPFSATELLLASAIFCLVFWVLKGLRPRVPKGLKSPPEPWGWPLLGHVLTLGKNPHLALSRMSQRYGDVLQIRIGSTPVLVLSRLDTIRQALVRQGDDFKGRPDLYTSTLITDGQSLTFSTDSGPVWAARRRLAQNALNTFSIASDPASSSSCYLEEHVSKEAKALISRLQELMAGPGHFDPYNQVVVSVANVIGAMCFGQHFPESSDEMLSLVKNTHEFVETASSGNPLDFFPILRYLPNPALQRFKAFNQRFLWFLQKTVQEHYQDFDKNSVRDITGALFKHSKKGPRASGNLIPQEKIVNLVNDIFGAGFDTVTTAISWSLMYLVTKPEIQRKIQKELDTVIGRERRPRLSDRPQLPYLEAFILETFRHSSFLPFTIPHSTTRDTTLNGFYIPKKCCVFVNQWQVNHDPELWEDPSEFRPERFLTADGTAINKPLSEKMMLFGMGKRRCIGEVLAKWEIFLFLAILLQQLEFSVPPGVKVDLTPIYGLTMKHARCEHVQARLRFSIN

For the assay, the target named is Cytochrome P450 1A2 (Homo sapiens) (UniProt P05177). Put plainly: p450-cyp1a2 (AID 410). The note with it: recombinant CYP1A2, luciferin-ME demethylation, luminescence; series mostly up to 57 µM. The method in brief:
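O-Demethylation of luciferin 6' methyl ether by human CYP1A2 is monitored as luciferase luminescence. Substrate sits at Km (100uM); enzyme is 20nM. Values are scaled to 57 uM furafylline as maximal inhibition.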
Regarding `Cc1noc(C)c1-c1nccc(NCc2ccccc2)n1`, the Potency was 794 nM (active).
Under `c1ccc(CNc2cc(-c3ccoc3)ncn2)cc1` stands 25100 nM (active); under `CN(Cc1ccco1)c1cc(-c2cccnc2)ncn1`, 316 nM (active); under `c1cncc(CNc2cc(-c3ccoc3)ncn2)c1`, 3160 nM (active).
Under `CC(=O)NCCNc1nc(-c2c(C)noc2C)nc2ccccc12` stands 1580 nM (active).
With `CC(=O)NCCNc1ccnc(-c2ccccc2C)n1`, the Potency was 3980 nM (active).
With `Cc1cnc(CNc2ccnc(-c3cccc(NS(C)(=O)=O)c3)n2)cn1`, the Potency was 20000 nM (active).
For `CS(=O)(=O)Nc1cccc(-c2cc(NCc3ccccc3)ncn2)c1`, the Potency was 12600 nM (active).
Under `CCNc1ncc2nc(-c3cccc(C#N)c3)c(=O)n(CCC#N)c2n1` stands 631 nM (active); under `c1ccc(CNc2nc(-c3ccoc3)nc3ccccc23)cc1`, 631 nM (active); under `COc1ccc(CNc2ccnc(-c3cccnc3)n2)c(OC)c1`, 316 nM (active).
Then `COCCn1c(=O)c(-c2cccc(F)c2)nc2cncnc21`, with 2000 nM (active); and `CN(Cc1ccco1)c1ccnc(-c2cccnc2)n1`, with 794 nM (active).
Then `O=c1c(-c2cccc(Cl)c2)nc2cncnc2n1Cc1ccccc1`, with 1000 nM (active); and `CS(=O)(=O)Nc1cccc(-c2cncnc2Nc2ccccc2)c1`, with 5010 nM (active); and `COc1ccc(CNc2ncncc2-c2ccc(N(C)C)cc2)c(OC)c1`, with 631 nM (active).
In the case of `COc1cccc(Cn2c(=O)c(-c3cccc(C#N)c3)nc3cnc(OC)nc32)c1`, the Potency is 10000 nM (active).
Under `O=c1c(-c2cccs2)nc2cncnc2n1-c1ccccc1` stands 12600 nM (active).
Then `Cn1cc(-c2nc3cncnc3n(C3CC3)c2=O)c2ccccc21`, with 200 nM (active).
Take `Clc1ccccc1-c1nccc(NCCN2CCOCC2)n1`: the Potency was 2000 nM (active).
Under `COc1cccc(-c2cncnc2NCc2cnc(C)cn2)c1` stands 12600 nM (active); under `c1ccc(Nc2ncncc2-c2ccoc2)cc1`, 1000 nM (active).
Then `CN(C)C(=O)c1ccc(-c2nccc(-n3ccnc3)n2)cc1`, with 15800 nM (active); and `COc1cccc(-c2cncnc2NCc2cccs2)c1`, with 1260 nM (active).
As to `COc1ccc2[nH]cc(CCNc3ncncc3-c3cccnc3)c2c1`, the Potency is 316 nM (active).
Then `COc1ccccc1-c1cc(Nc2ccn[nH]2)ncn1`, with 631 nM (active); and `COc1ccccc1-c1cncnc1NCc1cccs1`, with 3160 nM (active); and `N#Cc1ccccc1-c1ccc2ncnc(NCCN3CCOCC3)c2c1`, with 10000 nM (active).
Then `CN(Cc1ccco1)c1ncncc1-c1cccnc1`, with 5010 nM (active).
Then `COc1ccc2[nH]cc(CCNc3ccnc(-c4ccc5c(c4)OCO5)n3)c2c1`, with 631 nM (active).
Regarding `Cc1ccccc1-c1cc(NCc2cccnc2)ncn1`, the Potency is 3980 nM (active).
Turning to `CCNc1ncc2nc(-c3cccs3)c(=O)n(-c3ccccc3)c2n1`, the Potency is 1580 nM (active).
As for `COCCNc1nc(-c2c(C)noc2C)nc2ccccc12`, the Potency is 126 nM (active).
Under `COc1ccccc1-c1nc(N(C)Cc2ccco2)c2ccccc2n1` stands 501 nM (active); under `COc1ccccc1-c1cncnc1NCc1ccccc1`, 12600 nM (active); under `COc1ccccc1-c1nc(NCCN2CCOCC2)c2ccccc2n1`, 7940 nM (active).
With `c1csc(CNc2nc(-c3ccoc3)nc3ccccc23)c1`, the Potency is 316 nM (active).
Then `Cc1ccccc1-c1cc(N(C)Cc2ccco2)ncn1`, with 3980 nM (active); and `CN(C)C(=O)c1ccc(-c2ccc3ncnc(N4CCOCC4)c3c2)cc1`, with “inactive”; and `CS(=O)(=O)Nc1cccc(-c2cncnc2-n2ccnc2)c1`, with 15800 nM (active).
